High-throughput results as filed in PubChem BioAssay.
NR3A LBD binder – modulates the human NR3A ligand-binding domain; AID 1259313; NR3A LBD differential scanning fluorimetry, Tm shift; 0% = protein alone, 100% = glycine-bound protein; hit rate 2.5% among 340,000; Tm shift relative to glycine control, % at 25 µM;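 active = melting temperature shift of at least 10% of the positive control shift, at one fixed dose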
FAS TE block – inhibitors of human fatty acid synthase thioesterase domain | AID 602261 | recombinant FAS-TE, OMFH fluorogenic substrate, fluorescence endpoint | inhibition, % at 15 µM | hit rate 0.67% among 360,000;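 active = compounds whose normalised, plate-corrected inhibition of enzyme fluorescence in the single-dose primary screen is 50% or more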
pCIP destab – lowers stability of the mouse p/CIP coactivator protein; Q05BA5; F442A p/CIP-EGFP cells, EGFP fluorescence, 16 h; decrease of EGFP signal, % at 10 µM; hit rate 0.01% among 290,000; AID 1984;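 active = EGFP signal decrease of at least 30% at 10 µM or well 3 SD below plate mean, unless failing retest; inactive = the rest, including hits failing retest or dose response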
Target sequence (Q05BA5 1-1403): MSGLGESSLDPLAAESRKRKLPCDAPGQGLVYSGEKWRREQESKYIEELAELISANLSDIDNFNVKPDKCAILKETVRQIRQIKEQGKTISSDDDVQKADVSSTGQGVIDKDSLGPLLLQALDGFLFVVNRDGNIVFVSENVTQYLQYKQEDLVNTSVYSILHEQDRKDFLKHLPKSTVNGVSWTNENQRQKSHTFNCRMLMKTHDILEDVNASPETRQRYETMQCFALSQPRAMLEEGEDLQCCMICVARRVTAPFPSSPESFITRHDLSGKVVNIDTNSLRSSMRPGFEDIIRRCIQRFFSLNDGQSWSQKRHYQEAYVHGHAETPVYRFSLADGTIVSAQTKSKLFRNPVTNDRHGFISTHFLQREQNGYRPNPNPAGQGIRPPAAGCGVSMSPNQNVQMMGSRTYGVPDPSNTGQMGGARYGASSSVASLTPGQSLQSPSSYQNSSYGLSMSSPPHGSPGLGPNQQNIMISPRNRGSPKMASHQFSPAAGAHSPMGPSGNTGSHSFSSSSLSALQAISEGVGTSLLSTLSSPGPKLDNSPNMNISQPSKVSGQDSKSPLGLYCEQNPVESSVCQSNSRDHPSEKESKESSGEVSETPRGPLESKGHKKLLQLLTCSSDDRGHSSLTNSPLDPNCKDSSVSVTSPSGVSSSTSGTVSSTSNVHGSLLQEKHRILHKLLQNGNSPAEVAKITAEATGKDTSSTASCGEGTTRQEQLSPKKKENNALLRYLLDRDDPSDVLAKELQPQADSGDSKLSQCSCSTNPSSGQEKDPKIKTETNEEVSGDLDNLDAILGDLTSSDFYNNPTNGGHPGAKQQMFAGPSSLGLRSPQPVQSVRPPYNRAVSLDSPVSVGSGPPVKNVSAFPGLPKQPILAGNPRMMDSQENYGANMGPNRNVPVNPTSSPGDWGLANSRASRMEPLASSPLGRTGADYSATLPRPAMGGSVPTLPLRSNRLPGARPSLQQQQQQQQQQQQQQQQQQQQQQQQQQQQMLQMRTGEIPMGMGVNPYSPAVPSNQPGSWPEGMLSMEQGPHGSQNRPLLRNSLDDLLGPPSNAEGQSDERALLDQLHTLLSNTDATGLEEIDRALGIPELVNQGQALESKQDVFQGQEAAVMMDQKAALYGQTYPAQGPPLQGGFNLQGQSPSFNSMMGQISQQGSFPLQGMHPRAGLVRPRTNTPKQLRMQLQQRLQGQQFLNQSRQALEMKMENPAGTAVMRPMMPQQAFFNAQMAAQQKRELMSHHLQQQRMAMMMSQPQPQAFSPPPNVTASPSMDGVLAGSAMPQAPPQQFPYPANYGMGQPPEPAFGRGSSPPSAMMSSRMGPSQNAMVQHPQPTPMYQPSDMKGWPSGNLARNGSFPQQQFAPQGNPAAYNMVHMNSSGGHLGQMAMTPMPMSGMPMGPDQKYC
MIN6 prolif – inducers of beta-cell replication in MIN6 cells. proliferation, % at 10 µM. AID 2380. hit rate 0.29% among 330,000. MIN6 cells proliferation, ATPlite luminescence, 48 h; cells starved in 0.2% serum; 100% = growth in 10% serum;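 active = compounds whose signal lies at least 3.5 SD above the mean of all wells on their plate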
MPTP block – inhibitors of mitochondrial permeability transition pore; inhibition, % at 10 µM; hit rate 1.4% among 360,000; AID 602449; isolated mouse mitochondria, Ca2+ swelling absorbance, 30 min;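 active = inhibition of 50% or more, scaled per plate between neutral and stimulator controls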
Numbers stand for hits; – = inactive; · = no result shown. This is a sample that favours compounds with a hit; in the whole collection about 4.1% have one here.

SMILES	NR3A LBD binder	FAS TE block	pCIP destab	MIN6 prolif	MPTP block
COc1ccc(NC(=O)C(c2ccccc2)n2c(=O)c(-c3cc4ccccc4[nH]3)nc3ccccc32)cc1 (stereo unspecified)	·	·	·	·	–
O=C(N/N=C/c1ccc(OC(=O)c2ccccc2Cl)cc1)c1cc(O)cc(O)c1	13	–	–	–	–
CN(C)S(=O)(=O)c1cccc(NC(=O)c2ccc3c(c2)OCCO3)c1	–	–	·	–	–
Cc1ccc(N2CCN(c3ccc(NCc4nc5ccccc5n4C)cc3)CC2)cc1	13	–	–	–	–
COc1ccc(N(C)S(=O)(=O)c2cccc(C(=O)Nc3ccc(-n4cnnn4)cc3)c2)cc1	25.9	–	–	–	–
Cc1cc(N)n(-c2nc3ccccc3s2)n1	32	–	–	–	–
Cc1cn([C@H]2C[C@H](O)[C@@H](CNS(=O)(=O)N3CCCC3)O2)c(=O)[nH]c1=O	·	–	·	·	–
Oc1cccc2c(-c3nn[nH]n3)ccnc12	–	–	·	–	–
CCOC(=O)Cc1c(Sc2ccccc2)c2ccccc2n1C	11.6	–	–	–	–
COC(=O)c1[nH]c2ccc(F)cc2c1NC(=O)C1=COCCO1	17	–	–	–	–
C=C(C)C1CC=C(C)C(=NNC(=O)c2ccncc2)C1 (stereo unspecified)	11	–	·	·	–
Oc1ccc(Br)cc1-c1cc(-c2ccccc2)n[nH]1	28.6	–	–	–	–
Cc1c(Cl)c([N+](=O)[O-])nn1CC(=O)N1CCc2ccccc2C1	–	51	–	–	–
Cc1cc(-n2c(SCC(=O)NCc3cccs3)nc3n[nH]c(C)c3c2=N)ccc1Cl	–	–	–	–	–
Oc1ccc(-c2nccc(-c3ccc(Cl)cc3)n2)cc1	57	–	–	–	–
O=C1/C(=C\c2ccc(O)c(O)c2)C(c2ccccc2)=NN1c1ccccc1	12	–	–	·	–
COc1cccc(NC(=O)NC(C)C2CC3CCC2C3)c1 (stereo unspecified)	–	–	–	–	–
Cc1cc(S(=O)(=O)N2CCOCC2)ccc1OCC(=O)Nc1ccc(F)c(Cl)c1	44.4	–	–	–	–
Cc1ccc(C(=O)Nc2cccnc2)cc1C	·	–	·	·	–
CC1(C)C([N+](=O)[O-])C(c2ccc(F)cc2)NC(c2ccc(F)cc2)C1[N+](=O)[O-] (stereo unspecified)	–	–	–	–	–
CC(C)C[C@@H]1Cc2[nH]c(=S)[nH]c(=O)c2[C@H](C)O1	·	–	·	·	–
CCCNC(=O)C1(C)CCN(C(=O)c2ccc(OC)cc2OC)C1 (stereo unspecified)	·	–	·	·	–
CS(=O)(=O)N1CCN(c2ccccc2NC(=O)Nc2cccc(Cl)c2)CC1	12	–	–	–	–
COc1ccc2[nH]c(C(=O)N/N=C/c3ccccc3OC)cc2c1	–	–	–	–	–
Cc1cccc(NC(=O)c2cc([N+](=O)[O-])ccc2N2CCOCC2)c1C	·	–	·	·	–
SMILES	NR3A LBD binder	FAS TE block	pCIP destab	MIN6 prolif	MPTP block
O=C(CSc1nc2ccccc2s1)Nc1ccc2c(c1)OCO2	14	–	–	–	–
CCOc1ccccc1N1CCN(C(=O)c2ccc3c(c2)OCO3)CC1	10	–	–	–	–
COCCN(Cc1ccc(C)cc1)C(=O)[C@H]1O[C@@H](n2ccc(=O)[nH]c2=O)[C@H](O)[C@@H]1O	·	–	·	·	–
O=C(c1ccc(Sc2ccccc2)c([N+](=O)[O-])c1)N1CCOCC1	16	–	–	–	–
O=S(=O)(c1cccc(Cl)c1)N1CCC(c2nc3ccccc3[nH]2)CC1	27	–	–	–	–
CC1CCN(Cc2nnnn2CCCC(=O)NC(c2ccccn2)C(F)(F)F)CC1 (stereo unspecified)	12	–	–	–	–
O=C(Nc1cccc(Cl)c1)OCCOC(=O)Nc1cccc(Cl)c1	29	–	·	·	–
Cc1ccc(N/N=C(/Sc2nnnn2-c2ccccc2)C(=O)c2ccccc2)cc1	–	–	–	–	–
O=C(NCCCCNC(=O)c1cccnc1Cl)c1cccnc1Cl	–	–	–	–	–
CCOC(=O)Nc1ccc2nc(N3CCCCCC3)sc2c1	21	–	–	–	–
O=S(=O)(c1ccc(SCCOc2ccc(F)cc2)nc1)N1CCCC1	14.1	–	·	–	–
CC(=O)Nc1ccc(S(=O)(=O)N(C)CCOCc2ccccc2)cc1	16	–	–	–	–
Cc1cc(NN)nc2ccc(Cl)cc12	12	–	–	–	–
c1ccc2c(-c3c[nH]c4ccccc34)c3ccccc3nc2c1	–	–	–	–	–
COc1ccc(OC)c(NC(=O)C2CC(=O)N(CCc3ccc(F)cc3)C2)c1 (stereo unspecified)	–	–	·	·	–
CC(=O)NC1=C(NC2CCS(=O)(=O)C2)C(=O)c2ccccc2C1=O (stereo unspecified)	13	–	–	–	–
CCOc1cc(C(=S)N2CCOCC2)ccc1OS(=O)(=O)c1ccccc1	11	–	–	–	–
CS(=O)(=O)c1cccc(C(=O)Nc2cccc(-c3nc4ccccc4[nH]3)c2)c1	–	–	–	–	–
C[C@H](CO)N1C[C@H](C)[C@H](CN(C)Cc2ccncc2)Oc2ncc(Br)cc2C1=O	·	–	·	·	–
N#Cc1ccc(-c2nc3c4ccccc4ccn3c2CC2CCCCC2)cc1	·	–	·	·	–
Cc1cccc(C)c1NC(=O)C(c1ccccc1)N1CCN(c2ccc(F)cc2)CC1 (stereo unspecified)	·	–	·	·	–
CS(=O)(=O)c1cnc2c(-c3ccc(F)cc3)cnn2c1N	37	–	–	–	–
COc1ccc(NC(=O)Nc2ccccc2F)cc1Cl	20	–	–	–	–
CCOC(=O)c1cnc2ccc(OCC)cc2c1NCc1ccccc1	15	–	–	–	–
O=C(c1ccccc1)N(c1ccccc1)c1ccccc1O	–	–	·	·	–
SMILES	NR3A LBD binder	FAS TE block	pCIP destab	MIN6 prolif	MPTP block
Cc1sc2ncnc(NCC(c3ccccc3)N(C)C)c2c1C (stereo unspecified)	–	–	–	–	–
COc1cc(OC)c2cc(C(=O)N/N=C/c3ccccc3O)[nH]c2c1	37	–	–	–	–
Cc1ccc2c(CN3CCN(S(=O)(=O)/C=C/c4ccccc4)CC3)cc(=O)oc2c1	–	–	–	–	–
CC1(C)CC(=O)C2=C(C1)NC(SCC(N)=O)=C(C#N)C21CCCCC1	16.4	–	–	–	–
Cc1ccc(C)c(NC(=O)c2cc3c([nH]c4ccccc43)c(C)n2)c1	–	–	–	–	–
O=C(N/N=C/c1c[nH]c2ccccc12)c1ccn[nH]1	11	–	–	–	–
Oc1ccccc1-c1cc(-c2ccc3c(c2)OCCO3)n[nH]1	15.5	–	–	–	–
COc1ccc(/C=C/C(=O)c2ccc(O)cc2)cc1	11	–	–	–	–
